# High-throughput results deposited in PubChem BioAssay by National Center for Advancing Translational Sciences (NCATS).
# uPA surface inh: qHTS for Inhibitors of Cell Surface uPA Generation | cell surface uPA generation assay, qHTS | Potency, µM (titrated, usually from 38.3 µM), without a hit: at the highest dose activity change, negative = inhibition, usual class: inhibitors | 0.31% of 330,000 active; active = well fitted inhibition curve with a large enough effect; inconclusive = small, poorly fitted or top-dose-only effect; inactive = no such curve, though single readings can be large or run the other way; tested in mouse RAW 264.7 cells; also: potency is read from the fitted curve at half-maximal effect; % is scaled to controls: 0 for no effect and ±100 for the full control effect; nearly all actives have a fitted effect of over 55% in size
# TDP1 cell CPT: qHTS for Inhibitors of human tyrosyl-DNA phosphodiesterase 1 (TDP1): qHTS in cells in presence of CPT | chicken DT40 Tdp1-/-;hTDP1 cells + 20 nM CPT, ATP luminescence, 48 h | Potency, µM (top dose mostly 46.2 µM), without a hit: at the top dose activity change, negative = growth inhibition, hits mostly inhibitors | 12% of 420,000 active; also: potency is read from the fitted curve at half-maximal effect; % is scaled to controls: 0 for no effect and ±100 for the full control effect; nearly all actives have a fitted effect of over 55% in size
#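 Chicken DT40 Tdp1-/- cells stably complemented with human TDP1 were seeded at 400 cells/well in medium containing 20 nM camptothecin, exposed to pin-transferred compounds, and grown at 37 °C for at least 48 hr. Viability was read as ATP luminescence.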
# TDP1 inh: qHTS Assay for Inhibitors of Tyrosyl-DNA Phosphodiesterase (TDP1); 0.28% of 350,000 active; recombinant TDP1, AlphaScreen DNA substrate cleavage; AID 485290, 2010; Potency, µM (top dose mostly 130 µM), inactives show at the top dose activity change, negative = inhibition, most hits filed as inhibitors; also: potency is read from the fitted curve at half-maximal effect; % is scaled to controls: 0 for no effect and ±100 for the full control effect; nearly all actives have a fitted effect of over 40% in size
# Target sequence (Q9NUW8 whole entry, looked up): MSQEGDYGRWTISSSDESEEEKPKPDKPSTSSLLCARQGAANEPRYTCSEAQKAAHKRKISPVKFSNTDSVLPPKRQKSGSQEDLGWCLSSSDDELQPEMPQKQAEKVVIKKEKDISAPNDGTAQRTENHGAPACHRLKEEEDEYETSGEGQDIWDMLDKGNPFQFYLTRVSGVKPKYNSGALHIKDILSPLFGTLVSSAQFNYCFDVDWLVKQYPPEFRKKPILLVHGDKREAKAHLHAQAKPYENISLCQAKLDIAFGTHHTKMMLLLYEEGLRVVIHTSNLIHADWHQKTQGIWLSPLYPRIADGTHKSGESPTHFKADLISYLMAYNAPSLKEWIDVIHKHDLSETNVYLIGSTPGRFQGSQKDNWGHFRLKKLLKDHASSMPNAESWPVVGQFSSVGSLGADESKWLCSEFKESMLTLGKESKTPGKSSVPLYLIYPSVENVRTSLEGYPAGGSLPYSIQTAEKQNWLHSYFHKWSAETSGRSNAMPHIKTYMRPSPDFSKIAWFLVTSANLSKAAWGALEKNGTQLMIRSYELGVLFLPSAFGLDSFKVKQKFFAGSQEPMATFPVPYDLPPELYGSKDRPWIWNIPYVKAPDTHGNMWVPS
#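 Steps: enzyme plus compound, 15 min RT; add biotin/phosphotyrosine-FITC oligonucleotide (15 nM final), react 5 min; add donor/acceptor beads (10 ug/ml final), 10 min; read AlphaScreen. Tdp1 at 1 nM final.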
# DT40 TDP1 no CPT: qHTS for Inhibitors of human tyrosyl-DNA phosphodiesterase 1 (TDP1): qHTS in cells in absence of CPT; Potency, µM (titrated, usually from 46.2 µM), without a hit: at the top dose activity change, negative = growth inhibition, hits mostly inhibitors; DT40 Tdp1-/- hTDP1 cells, no CPT, ATP luminescence, 48 h; 15% of 420,000 active; also: potency is read from the fitted curve at half-maximal effect; % is scaled to controls: 0 for no effect and ±100 for the full control effect; nearly all actives have a fitted effect of over 55% in size
#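 Compound effects on proliferation are scored in DT40 Tdp1-/-;hTDP1 cells in the absence of CPT. ATP levels (CellTiter-Glo luminescence) are recorded after a ≥48 hr, 37 °C incubation.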
# miR-21 act: qHTS Assay for Modulators of miRNAs and/orActivators of miR-21; HeLa miR-21 FLuc reporter, luciferase, 48 h; AID 2288, 2010; Potency, µM (titrated, usually from 38.3 µM), for the others: at the highest dose activity change, positive = activation, most hits filed as activators; 340,000 tested, under 10 active;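 also: % of control where 0% means no effect; miR-21 action dims this reporter so a rising signal means less miR-21 action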
#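 Using DMEM plus 10% FBS, HeLa miR-21-FLuc cells are incubated with test compounds (final up to about 40uM) for 48 hours; firefly luciferase signal is then imaged following reagent-mediated lysis.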
# Numbers without * were called inactive; ? = inconclusive; · = no result shown; ! = not confirmed by another sample; [ ] = another dose, or the depositor's remark. In the library only some 16% were active in any assay of this set; here they are far more common. Unless noted, calls follow the shape of the dose curve; as a rule, active = well fitted curve in the direction sought with a large enough effect; inconclusive = small, poorly fitted or top-dose-only effect, or another doubt; inactive = no such curve, though single readings can be large; an effect the other way counts as inactive or inconclusive.
SMILES,uPA surface inh,TDP1 cell CPT,TDP1 inh,DT40 TDP1 no CPT,miR-21 act
COc1ccc(CCCNC(=O)C2Cc3c(-c4cccc(C(C)=O)c4)ccnc3O2)cc1 (stereo not drawn),·,3.7µM*,·,4.6µM*,·
O=C(N/N=C/c1ccc(Cl)cc1)c1sccc1OCc1ccc(F)cc1,-12%,1.2µM*,3%,1.3µM*,-3%
C=CC[C@@H](CC(=O)N[C@H](CO)Cc1ccccc1)C(=O)N[C@H](COC(=O)[C@@H](CC=C)Cc1ccc(F)cc1)Cc1ccccc1,-15%,23µM*,0%,15µM*,·
O=C(CSc1nc(Nc2ccccc2)nc(N2CCOCC2)n1)Nc1ccc2c(c1)OCCO2,7%,-26%,7%,-27%,-15%
CCn1c(=O)[nH]c2ccccc21,·,0%,12%[56.1 µM],-8%,·
COc1ccc(NC(=O)c2ccccc2C)c(OC)c1,-11%,-9%,-4%,-22%,-18%
CCCC(O)(c1ccccc1)C(CN1CCOCC1)c1ccccc1 (stereo not drawn),-4%,21µM*,·,?,3%
CN(C)S(=O)(=O)N1CCN(CC(=O)Nc2ccc(F)cc2)CC1,21%,4%,·,-17%,-3%
CCN(C(=O)c1sc2nc3n(c(=O)c2c1C)CCCC3)c1ccccc1F,·,?,4%,?,-8%
COc1cccc(-n2cc(C(=O)Nc3ccccc3C(N)=O)c3ccccc3c2=O)c1,·,?,8%,10µM*,-18%
Cc1cccc(-c2cc(C(=O)Nc3cccnc3)c3ccccc3n2)c1,-4%,21µM*,2%,?,11%
COc1ccccc1N1CCN(S(=O)(=O)CCNC(=O)CCc2ccccc2)CC1,·,?,·,16µM*,·
COc1cc(/C=C/c2cc(C(=O)O)c3ccccc3n2)ccc1OC(F)F,2.8µM*,?,5%,-25%,-22%
NCCSc1nc2ccccc2s1,·,?,·,11µM*,·
O=C(CSc1nnc(-c2ccccc2)n1-c1ccccc1)c1cccs1,-2%,?,-1%,12µM*,0%
CCN(CC)C(=O)CSc1nc2cc3c(cc2c(=O)n1CCCC(=O)NCCc1ccc(OC)c(OC)c1)OCO3,-2%,?,5%,18µM*,-2%
COc1ccc(NC(=O)C(=O)c2cc(C)n(-c3ccc(C)cc3)c2C)cc1Cl,·,?,9%,8.2µM*,5%
CC(C)N1CCc2c(sc(NC(=O)c3ccc(C(=O)c4ccccc4)cc3)c2C(N)=O)C1,-2%,?,5%,23µM*,7%
Cn1c(=O)c2[nH]c(CCCC(=O)O)nc2n(Cc2ccccc2)c1=S,-4%,·,·,·,·
Cc1cccc(C(=O)Nc2ccc(C(=O)c3ccccc3)cc2)c1,4%,?,·,?,·
CCCCCCNC(=O)O[C@@]12CN(S(=O)(=O)c3ccc(C)cc3)C[C@]1(O)Cn1c(=O)n(CCCCCC)c(=O)n1C2,·,0%,·,?,·
CCc1nc2ccc(C(=O)Nc3cc(-c4ccccc4)ccc3OC)cn2c1N(CCN(C)C)CC1CC1,·,21µM*,·,15µM*,·
CCOC(=O)c1[nH]c2ccc(F)cc2c1NC(=O)Nc1ccccc1OC,-11%,-13%,6%,?,1%
CCN(CC(=O)Nc1ccc(OC)cc1)CC(=O)Nc1ccc2c(c1)OCO2,6%,-19%,2%,-22%,·
CCCC(O)(c1ccc(CC)cc1)C(CN1CCOCC1)c1ccccc1 (stereo not drawn),6%,16µM*,·,18µM*,22%
SMILES,uPA surface inh,TDP1 cell CPT,TDP1 inh,DT40 TDP1 no CPT,miR-21 act
O=C(/C=C\c1ccc2c(c1)OCO2)Nc1c2c(nn1-c1ccc(Cl)cc1)CSC2,7%,?,-4%,?,4%
CCOc1ccc(N(CC(=O)NC(C)(C)C)C(=O)CCC(=O)Nc2nccs2)cc1,-7%,51%,4%,-8%,-5%
O=S(=O)(NCCOC12CC3CC(CC(C3)C1)C2)c1cccc2nsnc12,-1%,18µM*,9%,15µM*,0%
Cc1ccc(CC(=O)Nc2ccccc2N2CCOCC2)cc1C,2%,16µM*,5%,?,6%
CCOc1ccc(S(=O)(=O)NCCc2csc3nc(-c4ccc(F)cc4)nn23)cc1,·,12µM*,3%,6.5µM*,23%
COc1ccc(OC)c(NC(=O)C(C)n2c(=O)c(-c3ccccc3NC(C)=O)nc3ccccc32)c1 (stereo not drawn),·,23µM*,0%,?,2%
O=C(O)COc1ccc(C=C2SC(=S)N(c3ccccc3)C2=O)cc1,-1%,-4%,·,-10%,·
CCCCC(=O)N/N=C/c1ccc(Sc2cccc3cccnc23)o1,13%,?,6%,23µM*,-6%
COc1ccccc1N(CC(=O)N/N=C/c1ccc(C(=O)O)cc1)S(=O)(=O)c1ccc(C)cc1,0%,4%,0%,-4%,2%
COc1ccc(CC(=O)Nc2cccc(S(=O)(=O)N3CCCCCC3)c2)cc1OC,-7%,6.5µM*,7%,7.3µM*,19%
COc1ccc(CN2CCN(C(c3ccc(F)cc3)c3ccc(F)cc3)CC2)c(OC)c1OC,?,2.6µM*,6%,2.9µM*,·
COc1ccc2c(c1)CC(N1CCN(C)CC1)c1cc(OC)ccc1S2 (stereo not drawn),-6%,?,·,?,·
O=C(NCCN1CCN(Cc2ccccc2)CC1)C1c2ccccc2C(=O)N2CCc3ccccc3C12 (stereo not drawn),-5%,-30%,1%,-17%,-7%
O=c1c2cc(NC(=S)NC3CCCCC3)ccc2nc2n1CCCCC2,-3%,18µM*,-2%,?,2%
CCN(CC)c1ccc(/C=C2\C=Cc3ccccc32)cc1,·,?,·,18µM*,·
FC(F)C(F)(F)Oc1cccc(Nc2nccn3c(-c4cccc5ccccc45)cnc23)c1,·,16µM*,·,?,·
O=C(NCc1ccccc1)c1onc(CSc2ccc(F)cc2)c1C(=O)NCc1ccccc1,4%,18µM*,·,?,·
Cc1ccc(F)cc1NC(=O)CCC(=O)c1cccs1,3%,-1%,3%,0%,-7%
O=c1oc2ccccc2c(Nc2ccc3ccccc3c2)c1[N+](=O)[O-],-15%,15µM*,0%,?,-1%
CC1CC(C)CN(CCOCCSc2ccccc2)C1 (stereo not drawn),0%,?,-3%,16µM*,1%
